Source: ChEMBL document CHEMBL3988442, “University of Dundee, Small-Polar-MMV Screening Library” (2021)
About 13,000 (27%) of roughly 48,000 compounds showed an effect of 50% or more. Some of the results follow.

System: Wolbachia pipientis
Test: Anti-Wolbachia Cell-Based Screen
Type: functional
Set-up: scale not given: in the data most compounds retested in dose-response had high values
Settings: 5 µM

Row | SMILES | Percent Effect [%]
1 | CNc1nc(C(=O)N2CCCCC2c2ccc(CN(C)C)cc2)cs1 (stereo unspecified) | -11.93
2 | Cc1occc1C(=O)N1Cc2nccn2CC(CN(C)C)C1.O=C(O)C(F)(F)F (stereo unspecified) | 7.658
3 | COc1cccc(C(C)N2CCN(S(=O)(=O)c3ccccc3)CC2)c1 (stereo unspecified) | -3.731
4 | Cc1ccccc1CN1CCN(C(C)c2nc(C3CC3)no2)CC1 (stereo unspecified) | 114.1
5 | Cc1cc2ncc(C(C)NCc3cccnc3)c(C)n2n1 (stereo unspecified) | 0.9631
6 | Cc1noc(C(C)N2CCN(c3ccc(C#N)cn3)CC2)n1 (stereo unspecified) | 146.7
7 | CC(C)(C)OC(=O)N1CCCN1C(=O)c1cccc2cc[nH]c12 | -15.66
8 | CC(C)(N)c1cn(C2CCN(C(=O)CCC3CCCCC3)CC2)nn1 | -21.08
9 | Cn1ccc(CN2CCCC2c2ccc3c(c2)OCCCO3)cc1=O (stereo unspecified) | 3.687
10 | Cn1cncc1C(=O)N1C[C@@H]2CCN(c3cnccn3)C[C@@H]2C1.O=C(O)C(F)(F)F | -2.415
11 | CN(C)c1ccc(-c2noc([C@@H]3CCCN3)n2)cn1 | 4.635
12 | CCc1cc(C(=O)N2CCC3(CCCN(CCOC)C3=O)C2)cs1 (stereo unspecified) | -4.642
13 | O=C(O)C(F)(F)F.O=C(O)C(F)(F)F.c1cnc(N2CC[C@@H]3O[C@@H](COCc4cccnc4)CC[C@@H]32)nc1 | -9.534
14 | NC(=O)Nc1cc(Br)cnc1OCC(F)(F)F | 3.483
15 | CC(C)c1ncc2c(n1)CN(Cc1nc3c(F)cccc3[nH]1)CC2 | -0.8884
16 | CCc1nc(C2CCCN(c3ncccn3)C2)no1 (stereo unspecified) | 22.68
17 | O=C(C1CCCO1)N1CCC2(CC1)COCCN2CC1CC1 (stereo unspecified) | 91.17
18 | COCC(=O)N1CCCC1c1ccnc(Nc2cnccn2)n1 (stereo unspecified) | -7.486
19 | COCc1csc(NC(=O)NCc2ccsc2)n1 | -7.736
20 | COCC1CN(CCc2ccc(OC)c(OC)c2)Cc2c1cnn2C (stereo unspecified) | 98.17
21 | Cc1cccc(N(C)S(=O)(=O)c2cc(C(=O)O)cs2)c1 | 112.1
22 | COCCN1CCC2(CCC(=O)N2Cc2csc(C)n2)CC1.O=C(O)C(F)(F)F.O=C(O)C(F)(F)F | 99.3
23 | CC(C)COC[C@@H]1CC[C@H]2[C@H](CCN2C(=O)c2ccncc2F)O1.O=C(O)C(F)(F)F | 105.1
24 | CC(=O)N1CCCN(c2nccc(-c3c(C)nn(C)c3C)n2)CC1 | 41.92
25 | CN(C)C(=O)c1c[nH]nc1-c1ccc(CNC(=O)c2cnccn2)cc1 | 109.4
26 | CNC(=O)c1cccc(CNC2CCCSc3ccccc32)c1 (stereo unspecified) | -0.5699

Row | SMILES | Percent Effect [%]
27 | CCCc1nn(Cc2ccc(Br)s2)c(=O)o1 | 114.1
28 | Cn1nc(CC(C)(C)C)cc1NC(=O)c1ccc(CNC(N)=O)cc1 | -16.73
29 | Cn1c(CN2CCOCC2)nnc1C1CCN(C(=O)C2CCCC2)CC1 | -7.454
30 | CC(CO)Nc1ccc(-c2nc(Cc3ccc(F)cc3)no2)cn1 (stereo unspecified) | -69.59
31 | CC(C)CN1CCCn2nc(CNC(=O)CCN)cc2C1 | -4.677
32 | CCN(C)c1ncnc2c1CCN(CC1CCOC1)CC2.O=C(O)C(F)(F)F (stereo unspecified) | -11.17
33 | Cc1nc(CN2CCN(C(=O)c3cc(C4CC4)on3)CC2)cs1 | -4.93
34 | Cc1nnc(NCCc2nc3ccc(F)cc3n2C)c(C#N)c1C | -11.69
35 | Cc1nsc(N2CCCN(c3ccc(C#N)cn3)CC2)n1 | 7.107
36 | Cc1cc(C(F)(F)F)cc(=O)n1CCCn1cnnn1 | -2.026
37 | CC(=O)N1CCC(Cc2nccnc2-c2c(C)n[nH]c2C)C1 (stereo unspecified) | 110.3
38 | CCN(CC)Cc1ccc(CNC(=O)C(C)(C)n2cc(Br)cn2)cc1 | 25.74
39 | CN(C)c1ccc(CNC(=O)NCCc2cn3ccccc3n2)cn1 | 118.9
40 | CC(C)Cc1n[nH]c(C2CC(=O)N(CC(C)C)C2)n1 (stereo unspecified) | -3.52
41 | COc1ccccc1CC(=O)NCc1c(C)nc2cc(=O)[nH]n2c1C | -0.07038
42 | COc1ccccc1C(=O)N1CCCC1Cn1cc(C)cn1 (stereo unspecified) | -4.126
43 | COc1ccc(CN2C[C@@H]3CCCO[C@@H]3[C@H](NS(C)(=O)=O)C2)cc1.O=C(O)C(F)(F)F | -19.78
44 | CC(C)Cc1cc(C(=O)NCCc2nnc(N)s2)n(C)n1 | 6.947
45 | Cc1nnc2n1CCN(Cc1csc(-c3ccsc3)n1)C2 | 121.4
46 | CN(CCN1CCCC1=O)CC(c1cccs1)N1CCOCC1 (stereo unspecified) | -4.192
47 | Cn1nc(CN2CCCC2)c2c1CN(C(=O)c1ccncc1F)CC2 | -1.138
48 | Cc1ccc2nc(-c3cnc(N)nc3)c(C)c(C(=O)N(C)C)c2c1 | 2.177
49 | Cc1cc(C#N)ccc1S(=O)(=O)NCc1cnc(N(C)C)n1C | -10.13
50 | O=C(CCn1cccc1)N1CCc2[nH]nc(COc3ccccc3)c2C1 | 87.66
51 | CCC(c1nc(C(C)C)nn1-c1ccccn1)n1cccn1 (stereo unspecified) | 8.011
52 | Cc1cc(C(F)(F)F)nn1CC(C)C(=O)Nc1ccncc1 (stereo unspecified) | 0.9571

Row | SMILES | Percent Effect [%]
53 | CC(C)(C)Nc1c(C2CCN(C(=O)C(C)(C)C)CC2)nc2ccccn12 | 124.8
54 | CNc1cc2c(nn1)CCN(C(=O)c1cccc3c1OCO3)C2 | -1.864
55 | O=C(O)C(F)(F)F.c1cc(CN2Cc3nnn(CC4CC4)c3C(COCC3CC3)C2)co1 (stereo unspecified) | 1.787
56 | COCCN1CCC(CN(CC2CCCO2)C(=O)CCC(F)(F)F)CC1 (stereo unspecified) | 140.7
57 | CCNc1cc2c(nn1)CCN(C(=O)Cc1ccc(C)s1)C2 | 107.9
58 | CC(=O)N1CCC2(CC1)CC(NS(C)(=O)=O)c1ccccc1O2 (stereo unspecified) | 119.8
59 | Cn1cnc2c1CCN(Cc1nc(-c3ccsc3)no1)C2 | -4.856
60 | Cc1ccc(CN2CC[C@H]3CO[C@H](CN4CCCC4)[C@H]3C2)o1.O=C(O)C(F)(F)F.O=C(O)C(F)(F)F | -21.11
61 | O=C(CC(F)(F)F)N1C[C@@H]2CC[C@H](C1)N(Cc1ccccc1)C2=O | -3.015
62 | Cn1c(=O)oc2cc(Nc3nccnc3C#N)ccc21 | -0.7115
63 | CC(C)N(Cc1cccnc1)C(=O)CSc1ccc(C#N)cc1 | -11.42
64 | CCOc1cccc(COC(=O)c2scnc2C)n1 | -15.18
65 | O=C(O)CC(O)(CC(=O)O)C(=O)O.c1ccc([C@@H]2CN(Cc3cccnc3)C[C@H]2c2cc[nH]n2)cc1 | 104
66 | CC(C)n1nnc2c(sc3nc(N4CCOCC4)c4c(c32)CCC4)c1=O | 121.1
67 | COc1cccc(/C=C/CCN2CCN(S(C)(=O)=O)CC2)c1 | -6.634
68 | Cc1nnc(CCNC(=O)C(c2ccc(F)cc2)N(C)C)[nH]1 (stereo unspecified) | 15.69
69 | COc1cc(CN(Cc2ccccn2)CC(C)C)cc2c1OCO2 | -37.75
70 | Cc1cccc(CNCCOc2ccc(S(C)(=O)=O)cc2)c1 | 16.11
71 | CCc1cc(NC(=O)c2cccc(OCC(F)(F)F)n2)[nH]n1 | -13.74
72 | Cc1cc(C)nc(NC2CCCN(CCCc3ccccc3)C2)n1 (stereo unspecified) | 120.4
73 | O=C(NC[C@]1(O)CCN(Cc2ccsc2)C[C@H]1O)c1c[nH]cn1 | 99.16
74 | CC(=O)N1CCC(N2CCN3C(=O)N(c4ccccc4)C[C@H]3C2)CC1 | -6.558
75 | CCC(=O)N1CCC2(CC1)CC(CC(=O)N(C)C)c1ccc(F)cc12 (stereo unspecified) | 103
76 | CNS(=O)(=O)Cc1ccc(CNc2ccc(C#N)cn2)cc1 | 0.03552
77 | Cc1ncsc1CCC(=O)NCc1cc2n(n1)CCN(C(=O)N(C)C)C2 | -5.05
78 | COCC(=O)N1CCCC1c1cccc(Cc2ccccc2F)n1 (stereo unspecified) | 111

Row | SMILES | Percent Effect [%]
79 | Cc1nc(-c2ccsc2)ccc1C(=O)NCCC1CCCO1 (stereo unspecified) | -16.18
80 | CCN(C)Cc1cnc(S(=O)(=O)CC)n1CCOC | 2.274
81 | Cc1cc(C(=O)N2CCCCC2c2nc(C)cs2)[nH]n1 (stereo unspecified) | 5.063
82 | CN1CCC/C1=N\S(=O)(=O)c1ccc(NC(=O)c2ccco2)cc1 | 116.6
83 | COCCCn1c(CN2CCCC(O)C2)cnc1S(=O)(=O)C1CCCC1 (stereo unspecified) | -2.252
84 | CCN1CCc2onc(CNc3ncccn3)c2C1 | 1.38
85 | CCOc1cccc(CNc2ccccc2C(=O)OC)c1O | 0.1063
86 | COc1cc(C(=O)N(C)C)ccc1NC(=O)c1ccsc1 | -14.53
87 | CC1c2ncc(CNC(=O)C3CC3)n2CCN1Cc1ccsc1.O=C(O)C(F)(F)F (stereo unspecified) | 96.09
88 | CC(C)CN(C(=O)COc1ccc(C(N)=O)cc1)C1CCN(C)CC1 | -11.28
89 | O=C(Nc1cc[nH]n1)c1ccc(COCC(F)(F)F)cc1 | 87.88
90 | Cn1cc(C(=O)N2CCCN(C3Cc4ccccc4C3)CC2)cn1 | -3.221
91 | CCn1cnnc1CNC(=O)N1CCC(OCc2ccccc2)CC1 | 128.6
92 | OCC1(O)CCCN(Cc2ccccc2OCCc2ccccc2)CC1 (stereo unspecified) | 13.11
93 | Cc1nc(C)c(CCNC(Cc2ccncc2)C(F)(F)F)s1 (stereo unspecified) | 2.095
94 | CCN(c1ccc(C(=O)N2CCC(C(N)=O)CC2)cc1)S(=O)(=O)CC | 125.1
95 | CCOc1ncccc1NC(=O)NCC(O)c1ccccc1OC (stereo unspecified) | -2.656
96 | O=C1CN(C(=O)C2CCOCC2)CCN1Cc1ccc(Cl)cc1 | -5.322
97 | O=C(C1SCCc2sccc21)N1CCC(O)CC1 (stereo unspecified) | -0.1428
98 | O=C(c1cccc(Cl)c1)N1CC[C@@H](N2CCC(O)CC2)[C@H](O)C1 | -1.425
99 | CC(C)c1cc(CNC(=O)Nc2cc(F)cc(N3CCCC3)c2)on1 | -22.89
100 | COCCC(=O)N1CCC(c2noc3nc(C)cc(C(F)(F)F)c23)CC1 | 3.825
101 | O=C(c1ccno1)N1CC2(CCC(C(=O)N3CCCC3)O2)C1 (stereo unspecified) | 1.973
